Assay outcomes from PubChem.
PAFAH1B3 FP inh – blocks human PAF acetylhydrolase 1B catalytic subunit 3; recombinant PAFAH1B3, FP-rhodamine probe, fluorescence polarization; inhibition, % at 3.39 µM; hit rate 0.28% among 340,000;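 active = inhibition above the screen-wide average of all tested compounds plus 3 SD, cut at about 25% in these data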;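 also: 0% = enzyme with DMSO only and 100% = wells lacking PAFAH1B3 protein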
Target sequence (Q15102 whole entry, looked up): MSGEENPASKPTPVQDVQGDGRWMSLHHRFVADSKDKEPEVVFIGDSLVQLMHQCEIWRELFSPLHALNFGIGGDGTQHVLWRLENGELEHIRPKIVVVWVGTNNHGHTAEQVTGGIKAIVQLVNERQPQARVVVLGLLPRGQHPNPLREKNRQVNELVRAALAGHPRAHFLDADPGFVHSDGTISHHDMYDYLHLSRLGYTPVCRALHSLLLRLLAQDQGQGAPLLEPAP
DAGLB inh – diacylglycerol lipase beta (human) inhibition | AID 504411 | inhibition, % at 5.17 µM | HEK293T DAGLB membrane lysate, EnzChek fluorogenic substrate | hit rate 0.059% among 340,000 | Q8NCG7; in the data active = inhibition above about 34%;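 also: 0% = enzyme with vehicle and 100% = wells lacking enzyme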
pPAFAH FP inh – inhibitors of human plasma PAF acetylhydrolase (pPAFAH); AID 463082; recombinant pPAFAH, FP-rhodamine probe fluorescence polarization; hit rate 1.5% among 330,000; inhibition, % at 3.39 µM;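 active = inhibition above the mean inhibition across the screen plus 3 SD, cut at about 25% in these data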;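 also: inhibitors block binding of the rhodamine activity-based probe so polarization drops; 0% = enzyme with DMSO and 100% = wells lacking pPAFAH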
Target sequence (Q13093 whole entry, looked up): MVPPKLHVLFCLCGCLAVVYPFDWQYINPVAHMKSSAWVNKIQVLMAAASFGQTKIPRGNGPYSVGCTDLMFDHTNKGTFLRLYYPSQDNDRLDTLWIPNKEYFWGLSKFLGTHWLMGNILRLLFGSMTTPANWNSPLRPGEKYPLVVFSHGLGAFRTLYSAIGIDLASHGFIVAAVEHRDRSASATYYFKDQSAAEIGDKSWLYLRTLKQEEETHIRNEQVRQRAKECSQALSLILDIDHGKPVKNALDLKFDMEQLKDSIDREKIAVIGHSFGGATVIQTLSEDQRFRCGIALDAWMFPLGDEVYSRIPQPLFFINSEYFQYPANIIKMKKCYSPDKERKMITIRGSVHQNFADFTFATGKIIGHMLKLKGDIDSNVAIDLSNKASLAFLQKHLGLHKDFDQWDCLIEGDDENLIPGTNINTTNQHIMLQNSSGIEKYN
PAFAH2 FP inh – inhibitors of human PAFAH2; recombinant PAFAH2, FP-rhodamine activity probe, fluorescence polarization; inhibition, % at 3.39 µM; hit rate 0.99% among 340,000; Q99487;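 active = inhibition above the mean over all tested compounds plus 3 SD, cut at about 30% in these data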;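 also: inhibitors block probe labeling of enzyme so polarization drops; 0% = enzyme with DMSO and 100% = wells lacking PAFAH2 protein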
HTRA1 inh – inhibitors of human serine peptidase HTRA1. AID 504803. recombinant HTRA1, FP-rhodamine activity-based probe, fluorescence polarization. inhibition, % at 5.96 µM. hit rate 0.5% among 340,000. Q92743; in the data active = inhibition above about 36%;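 also: 0% = enzyme with DMSO and 100% = wells lacking enzyme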
PAFAH1B2 FP inh – blocks human PAF acetylhydrolase 1b catalytic subunit 2; inhibition, % at 3.39 µM; recombinant PAFAH1B2, FP-rhodamine activity probe, fluorescence polarization; AID 492953; hit rate 1.2% among 340,000; P68402;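 active = inhibition above the mean of all tested compounds plus 3 SD, cut at about 24% in these data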;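 also: 0% = enzyme with DMSO and 100% = wells lacking PAFAH1B2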
* marks the source's active call; other numbers are inactive results; . = not tested or not shown. Only some compounds are listed: those with a hit (about 2.8% of all), similar ones and a draw of the others.

SMILES | PAFAH1B3 FP inh | DAGLB inh | pPAFAH FP inh | PAFAH2 FP inh | HTRA1 inh | PAFAH1B2 FP inh
CC(=O)Nc1cccc(-c2nc3ccccc3c(=O)o2)c1 | 8 | -1 | -4 | -3 | -7 | 1
CC(=O)Nc1ccc(NC(=O)CCn2c(=O)oc3ccccc32)cc1 | -1 | 0 | 26* | 10 | -1 | 12
COc1ccc(NC(=S)NC(NC(=O)c2ccccc2Cl)C(Cl)(Cl)Cl)c([N+](=O)[O-])c1 (stereo not drawn) | 0 | 7 | -1 | 1 | -23 | -1
COc1ccc(CNc2oc(COc3ccc(Cl)cc3)nc2C#N)cc1 | -4 | -2 | -4 | -6 | -49 | 28*
CCN(CC)S(=O)(=O)c1ccc(C(=O)OCn2c(SC)nnc(C)c2=O)cc1 | 7 | -1 | 6 | -3 | -9 | 2
COc1ccc(NC(=O)Cc2cccs2)c(OC)c1 | 6 | 1 | 4 | 2 | 6 | 2
Cc1ccc(S(=O)(=O)c2nc(S(=O)(=O)c3ccccc3)sc2N2CCN(C)CC2)cc1 | 5 | -1 | 31* | 0 | -2 | 0
CC(C)(C)c1ccc(/C=N/Nc2nncn2N)cc1 | 11 | -3 | . | -7 | -5 | 8
O=C(COC(=O)c1ccc(Cl)c(S(=O)(=O)N2CCCCC2)c1)NCCc1ccccc1 | 13 | -7 | . | 9 | -22 | 6
CN(C)S(=O)(=O)c1ccc(C(=O)OCC(=O)NCc2ccco2)cc1 | 17 | -2 | 10 | -2 | 5 | 10
CN(c1ccc(C(=O)Nc2ccc(Cl)cn2)cc1)S(=O)(=O)c1ccccc1 | 2 | -4 | 4 | 2 | -26 | 2
CCOC(=O)C1=C(COC(=O)CCOc2ccccc2C)NC(=O)NC1C (stereo not drawn) | -2 | -5 | 6 | 9 | -3 | 6
Cc1ccnc(NS(=O)(=O)c2ccc(NC(=O)Cc3cccs3)cc2)n1 | 9 | 1 | 34* | 15 | 3 | 4
COc1cc(/C=C/C(=O)OCC(=O)N2CC(=O)Nc3ccccc32)ccc1O | 6 | -2 | -5 | 3 | 13 | 5
COc1cccc(-c2nc(-c3ccccc3)c(-c3ccccc3)[nH]2)c1OCC(=O)O | 14 | 12 | . | 22 | -5 | 24*
CC(C)c1ccc(NC(=S)N2CCN(S(=O)(=O)c3ccccc3)CC2)cc1 | 9 | -1 | 22 | -5 | -9 | 9
Cc1ccc(C(=O)CCC(=O)N2CCC(C(N)=O)CC2)s1 | 0 | -1 | 2 | -5 | 3 | 0
O=C(CSc1nc(O)cc(=O)n1-c1ccccc1)c1ccc(Br)cc1 | 5 | 9 | 25* | 18 | -36 | 4
CC(=O)c1ccc(NS(=O)(=O)c2ccc(CC(C)C)cc2)cc1 | -1 | -5 | 17 | 2 | -10 | 28*
CC(C)CCN(C(=O)CNC(=O)c1ccco1)C(C(=O)NC1CCCCC1)c1cccnc1 (stereo not drawn) | 2 | 2 | 4 | 4 | -3 | 1
Cc1ccc(C(=O)NCC(=O)N2CCc3ccccc3C2)cc1C | 3 | -1 | 4 | 4 | -3 | 1
COc1cccc2sc(Nc3nc(-c4ccccn4)cs3)nc12 | 14 | 2 | 28* | 24 | 6 | 13
N#CC(C(=O)C12CC3CC(CC(C3)C1)C2)c1nc2ccccc2[nH]1 (stereo not drawn) | -3 | -1 | 19 | 31* | -2 | 13
COC(=O)C1=CN(C(C)c2ccccc2)C=C(C(=O)OC)C1c1cc(OC)c(OC)c(OC)c1 (stereo not drawn) | 12 | -2 | -3 | 4 | -20 | 28*
Cc1cc(C)c(S(=O)(=O)Nc2ccccc2-c2ccccc2)c(C)c1 | 4 | -12 | 3 | -4 | -36 | 18
SMILES | PAFAH1B3 FP inh | DAGLB inh | pPAFAH FP inh | PAFAH2 FP inh | HTRA1 inh | PAFAH1B2 FP inh
Cc1cc(C)c(OCCN2CCOCC2)c(Cl)c1 | -3 | 0 | 5 | 4 | 4 | 4
CCOc1cc(/C=C2\C(=O)N(c3cccc(C(=O)O)c3)N=C2C(F)(F)F)ccc1OCC(=O)Nc1ccccc1OC | . | . | 37* | . | . | .
COc1ccc(C2c3ccc(O)cc3Oc3ncn(Cc4ccccc4)c(=N)c32)cc1OC (stereo not drawn) | 32* | -1 | -4 | 46* | -8 | 32*
COc1ccc(NC(=O)CCN2CCN(S(=O)(=O)c3ccc(Cl)cc3)CC2)cc1 | -2 | -3 | -6 | 6 | 0 | 25*
CCc1cc(/C(Cc2ccccn2)=N\O)c(O)cc1O | 21 | -3 | 8 | 14 | 11 | 13
Cc1ccccc1C(=O)Nc1ccnn1C1CCN(Cc2cnn(C(C)C)c2)CC1 | 1 | 1 | 3 | 9 | -2 | 3
COc1cc(OC)c(NC(=O)CCNS(=O)(=O)c2ccc3c(c2)oc(=O)n3C)cc1Cl | 2 | 2 | 25* | 6 | -4 | -3
CCN(CC)c1ccc(C=Nc2ccccc2)c(O)c1 | 3 | 1 | 7 | 4 | 12 | 7
[C-]#[N+][C@H](O[C@@H]1O[C@H](CO)[C@@H](O)[C@H](O)[C@H]1O)c1ccccc1 | 0 | 3 | 7 | -5 | -3 | 4
C=C(C)COc1ccc2c3c(c(=O)oc2c1OCC(=C)C)CCC3 | 0 | -10 | 31* | 67* | 5 | 6
O=C(N/N=C/c1ccc(OCc2ccc(F)cc2)cc1)c1ccccc1 | 9 | 2 | 0 | -6 | -10 | 0
Cc1nc(N2N=C(c3ccc(Cl)cc3)CC2c2ccco2)sc1C(=O)N(C)C (stereo not drawn) | 5 | 2 | 14 | 13 | -17 | -1
Oc1ccccc1-c1ccn[nH]1 | 0 | -4 | 1 | 0 | 6 | 4
Cn1cccc1CC(=O)NNC(=S)NC(=O)c1ccccc1Br | 3 | -1 | 26* | 0 | 7 | 4
O=C1C(=C(O)c2ccccc2)C(=O)c2ccccc21 | 2 | 2 | 0 | 3 | 0 | -6
O=C(O)c1cccc(-n2cccc2/C=C/[N+](=O)[O-])c1 | 19 | 0 | 29* | 25 | 11 | 6
Cn1cccc1CC(=O)N/N=C\c1c2ccccc2cc2ccccc12 | 1 | 11 | 27* | 17 | 16 | 5
